An excerpt weighted towards active compounds, which were near 12% of everything screened.
BAZ2B inh: inhibitors of human BAZ2B bromodomain | AlphaScreen BAZ2B-H3K14Ac peptide displacement | Potency, µM (top dose mostly 114 µM), for the others: at the top dose activity change, negative = inhibition, hits mostly inhibitors | 360,000 compounds, 4.4% hits | AID 504333; also: potency is read from the fitted curve at half-maximal effect; % is scaled to controls: 0 for no effect and ±100 for the full control effect; nearly all actives have a fitted effect of over 60% in size
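Protein-peptide AlphaScreen: BAZ2B 50 nM, b-H3K14Ac 50 nM, 1x PBS pH 7.4 + 0.01% Tween-20. Preincubation 30 min RT; cpd 30 min RT (top 110 uM); beads 20 min RT, light-protected.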
HP1b binding inh: blocks HP1-beta chromodomain binding to methylated histone tails; AlphaScreen HP1-beta / biotin-H3K9me3 peptide binding; 390,000 compounds, 0.56% hits; AID 540317; P83916; Potency, µM (highest dose often 114 µM), for the others: at the highest dose activity change, negative = inhibition, hits mostly inhibitors; also: potency is read from the fitted curve at half-maximal effect; nearly all actives have a fitted effect of over 70% in size
Target sequence (P83916 whole entry, looked up): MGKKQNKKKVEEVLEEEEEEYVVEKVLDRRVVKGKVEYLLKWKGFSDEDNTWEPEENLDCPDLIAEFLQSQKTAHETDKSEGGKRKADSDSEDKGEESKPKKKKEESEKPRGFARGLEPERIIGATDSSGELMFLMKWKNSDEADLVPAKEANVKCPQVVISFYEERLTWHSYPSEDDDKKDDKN
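Compound inhibition of the preformed complex between 50 nM HP1-beta and 50 nM biotinylated H3K9me3 peptide was read by AlphaScreen. Buffer was PBS pH 7.4 with 0.01% Tween-20. Incubations ran 30 min at room temperature, with 10 ug/mL donor/acceptor beads.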
PI5P4K alpha inh: inhibitors of human PI5P4K alpha; PI5P4Kalpha enzyme, ADP-Glo luminescence, 60 min; hits give low values; max response, %; 330,000 compounds, 1.2% hits; active = max response of -50% or lower; inconclusive = between -30% and -50%; inactive = -30% or higher; also: value at the top dose of about 77 µM; % is scaled to controls: 0 for no effect and ±100 for the full control effect
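Single end-point luminescence (ADP-Glo) quantified ADP from PI5P4Kalpha turnover; ATP 5 microM final, 1 h at RT, 0.1% CHAPS and 0.28 mM EGTA in HEPES pH 7.4.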
JMJD2A Tudor inh: inhibitors of human JMJD2A Tudor domain | 390,000 compounds, 4.4% hits | Potency, µM (doses to about 114 µM), for the others: at the highest dose activity change, negative = inhibition, hits mostly inhibitors | O75164 | AlphaScreen JMJD2A-Tudor / H3K4me3 peptide binding; also: potency is read from the fitted curve at half-maximal effect; % is scaled to controls: 0 for no effect and ±100 for the full control effect; nearly all actives have a fitted effect of over 50% in size
PLK1 PBD inh: inhibitors of human PLK1 polo-box domain binding; Plk1 PBD binding of FITC phosphopeptide, fluorescence polarization; 360,000 compounds, 2.8% hits; AID 720504; Potency, µM, without a hit: max response, negative = inhibition, hits mostly inhibitors; also: potency is read from the fitted curve at half-maximal effect; series mostly up to about 57 µM; % is scaled to controls: 0 for no effect and ±100 for the full control effect; nearly all actives have a fitted effect of over 65% in size
G9a block: inhibitors of human histone lysine methyltransferase G9a | Q96KQ7 | G9a H3K9 monomethylation, AlphaScreen, 2 h | Potency, µM (doses to about 102 µM), inactives show at the top dose activity, negative = inhibition, usual class: inhibitors | 350,000 compounds, 8.8% hits | AID 504332; also: potency is read from the fitted curve at half-maximal effect; % is scaled to controls: 0 for no effect and ±100 for the full control effect; nearly all actives have a fitted effect of over 75% in size
Target sequence (Q96KQ7 913-1193 limits assumed): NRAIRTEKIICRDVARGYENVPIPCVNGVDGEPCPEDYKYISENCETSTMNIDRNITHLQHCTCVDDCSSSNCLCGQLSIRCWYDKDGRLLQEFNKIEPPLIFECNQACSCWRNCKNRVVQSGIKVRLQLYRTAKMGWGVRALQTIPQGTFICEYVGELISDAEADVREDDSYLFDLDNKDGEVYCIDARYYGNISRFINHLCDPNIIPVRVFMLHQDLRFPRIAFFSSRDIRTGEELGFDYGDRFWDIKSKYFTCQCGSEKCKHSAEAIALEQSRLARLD
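Readings reflect AlphaScreen signal from monomethyl-H3K9 antibody detection. HMT at 20 nM; substrate b-H3K9 500 nM; cofactor SAM 20 uM; 2 h RT reaction; compounds tested as titrations in qHTS with 15 min preincubation.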
* = called active by the depositor; [ ] = remark or other dose. Unless noted, calls follow the shape of the dose curve; as a rule, active = well fitted curve in the direction sought with a large enough effect; inconclusive = small, poorly fitted or top-dose-only effect, or another doubt; inactive = no such curve, though single readings can be large; an effect the other way counts as inactive or inconclusive.

Screening Cc1ccc(NS(=O)(=O)c2cc3c(cc2N(C)C)CCC(=O)N3)cc1C returned JMJD2A Tudor inh -34.8%.
Screening CCNc1ccc(S(=O)(=O)N(C)C)cc1NCC(=O)Nc1c(F)cccc1F returned BAZ2B inh 0.1%, HP1b binding inh 19.1%, PI5P4K alpha inh 3.1, JMJD2A Tudor inh -16.4%, PLK1 PBD inh -2.4% and G9a block 20.8%[59 µM].
C=CCN1C(=O)c2ccc(C(=O)N(C)Cc3ccc(C)o3)cc2C1=O was read as BAZ2B inh -25.8%, HP1b binding inh 26.2%, PI5P4K alpha inh 2.0, JMJD2A Tudor inh -12.3%, PLK1 PBD inh -5.6% and G9a block -11.5%[2.33 µM].
For COc1ccc(-c2ccc(/C=C3/C(=N)N4C=CSC4=NC3=O)o2)c([N+](=O)[O-])c1 the results were BAZ2B inh inconclusive, HP1b binding inh -5.3%, PI5P4K alpha inh -3.3, JMJD2A Tudor inh inconclusive, PLK1 PBD inh -5.3% and G9a block inconclusive.
`COC(=O)c1ccc(NC(=O)CSc2n[nH]c(-c3ccncc3)n2)cc1` gave BAZ2B inh 0.0%, HP1b binding inh 46.2%, PI5P4K alpha inh -5.0, JMJD2A Tudor inh 3.3%, PLK1 PBD inh -1.0% and G9a block 35.5µM*.
For CC(=O)c1sc(NC(=O)CN2C(=O)C3CCCCC3C2=O)nc1-c1ccccc1 (stereo unspecified) the results were BAZ2B inh -7.9%, HP1b binding inh 35.8%, PI5P4K alpha inh -3.7, JMJD2A Tudor inh -17.9%, PLK1 PBD inh 5.1% and G9a block -5.2%[12.7 µM].
`Cc1cc(-c2cccc([N+](=O)[O-])c2)nc2ccccc12` gave BAZ2B inh -7.2%, HP1b binding inh 25.8%, PI5P4K alpha inh 0.6, JMJD2A Tudor inh -4.2%, PLK1 PBD inh -13.3% and G9a block 12.6µM*.
For COc1ccc(NC(=O)CC2Nc3ccccc3NC2=O)c([N+](=O)[O-])c1 (stereo unspecified) the results were BAZ2B inh -15.5%, HP1b binding inh 1.3%, PI5P4K alpha inh -7.7, JMJD2A Tudor inh -8.9%, PLK1 PBD inh -4.2% and G9a block 50.1µM*.
For COc1ccc(S(=O)(=O)N/N=C\c2ccccc2F)cc1 the results were BAZ2B inh -2.3%, HP1b binding inh 41.3%, PI5P4K alpha inh 2.1, JMJD2A Tudor inh -2.7%, PLK1 PBD inh -18.9% and G9a block 39.8µM*.
`CCOC(=O)c1sc(N)nc1-c1ccccc1` gave BAZ2B inh -1.8%, HP1b binding inh 7.2%, PI5P4K alpha inh -3.4, JMJD2A Tudor inh -26.9%, PLK1 PBD inh 26.7µM* and G9a block inconclusive.
CCOc1cc(N2CCOCC2)c(OCC)cc1NC(=O)CSc1ccccc1C(=O)O was read as BAZ2B inh 79.4µM*, HP1b binding inh 12.8%, PI5P4K alpha inh -1.6, JMJD2A Tudor inh -32.6%, PLK1 PBD inh -5.0% and G9a block 7.94µM*.
CCc1nnc(NS(=O)(=O)c2ccc(NC(=O)c3ccc(S(=O)(=O)N(CC)CC)cc3)cc2)s1 was read as BAZ2B inh 2.1%, HP1b binding inh 65.9%, PI5P4K alpha inh 0.9, JMJD2A Tudor inh -14.4%, PLK1 PBD inh -21.8% and G9a block -11.8%.
For CN(C)c1ccc(C(CNS(=O)(=O)c2ccc(Br)cc2)N2CCOCC2)cc1 (stereo unspecified) the results were BAZ2B inh 44.7µM*, HP1b binding inh inconclusive, JMJD2A Tudor inh inconclusive and G9a block inconclusive.
`Nc1nc(-c2ccc3ccccc3c2)cs1` gave BAZ2B inh inconclusive, HP1b binding inh -35.8%, PI5P4K alpha inh -1.9, JMJD2A Tudor inh -35.8%, PLK1 PBD inh -19.7% and G9a block 50.1µM*.
`CCCCCC(=O)N/N=C/c1cc(Br)c(O)c(OC)c1` gave BAZ2B inh -31.9%, HP1b binding inh 11.3%, PI5P4K alpha inh -16.6, JMJD2A Tudor inh -7.1%, PLK1 PBD inh -9.2% and G9a block 50.1µM*.
Cc1ccc2c(c1)N(C(=O)N1CCC(C(=O)NCCc3ccc(Cl)cc3)CC1)CC(C)O2 (stereo unspecified) was read as BAZ2B inh -1.5%, HP1b binding inh 49.5%, JMJD2A Tudor inh -1.0% and G9a block -21.2%[59 µM].
Screening Cc1ccc(-c2nc3ccccc3nc2NN)cc1 returned BAZ2B inh -17.4%, HP1b binding inh 19.6%, PI5P4K alpha inh -19.6, JMJD2A Tudor inh -30.0%, PLK1 PBD inh -24.2% and G9a block 35.5µM*.
For COC(=O)C1=C(C)NC(=O)C1(NC(=O)c1ccccc1C)C(F)(F)F (stereo unspecified) the results were BAZ2B inh 1.0%, HP1b binding inh 30.5%, JMJD2A Tudor inh 1.7% and G9a block 6.1%[59 µM].
CC(C)CC(=O)NC(=S)NNC(=O)c1ccc(NC(=O)C2CCCCC2)cc1 was read as BAZ2B inh inconclusive, HP1b binding inh -7.5%, PI5P4K alpha inh inconclusive, JMJD2A Tudor inh -27.5%, PLK1 PBD inh -22.4% and G9a block inconclusive.
COC(=O)[C@H](Cc1ccccc1)[C@@H](C)OS(N)(=O)=O was read as BAZ2B inh -9.1%, HP1b binding inh 65.2%, PI5P4K alpha inh -0.5, JMJD2A Tudor inh -6.4%, PLK1 PBD inh -4.1% and G9a block 6.6%.
Screening Cc1ccc(NC(=O)CSc2nnc(-c3ccncc3)s2)cc1 returned BAZ2B inh -19.2%, HP1b binding inh 12.4%, PI5P4K alpha inh -3.5, JMJD2A Tudor inh -13.8%, PLK1 PBD inh -11.9% and G9a block 22.3%.
Screening COc1ccc(/C=C2\SC(=O)N(CC(=O)Nc3ccc(O)cc3)C2=O)cc1OC returned BAZ2B inh 5.8%, HP1b binding inh 11.2%, PI5P4K alpha inh -15.6, JMJD2A Tudor inh -3.5%, PLK1 PBD inh -4.8% and G9a block 24.4%.
For Cc1ccc(C(=O)Nc2ccccc2C(=O)O)cc1S(=O)(=O)Nc1ccccc1 the results were BAZ2B inh 1.4%, HP1b binding inh 27.1%, PI5P4K alpha inh -18.8, JMJD2A Tudor inh -5.1%, PLK1 PBD inh -16.2% and G9a block -7.3%[59 µM].
`CCOC(=O)C1CCN(CC(O)COc2ccc(S(=O)(=O)N3CCCC3)cc2[N+](=O)[O-])CC1` (stereo unspecified) gave BAZ2B inh 1.4%, HP1b binding inh 13.1%, PI5P4K alpha inh 4.5, JMJD2A Tudor inh -12.4%, PLK1 PBD inh -5.2% and G9a block -41.3%.
`COC(=O)c1ccc(NC(=O)c2ccccc2C(=O)Nc2ccc(C(=O)OC)cc2)cc1` gave HP1b binding inh 15.0%, PI5P4K alpha inh 3.5, JMJD2A Tudor inh -7.4% and PLK1 PBD inh -0.5%.
For CC(=O)Nc1ccc(Nc2c3c4c(cccc4n(C)c2=O)C(=O)c2ccccc2-3)cc1 the results were BAZ2B inh inconclusive, HP1b binding inh -17.2%, PI5P4K alpha inh 5.0, JMJD2A Tudor inh inconclusive, PLK1 PBD inh 6.7µM* and G9a block -22.3%[59 µM].
`COc1ccc(-c2csc(NC(=O)Cc3ccccc3F)n2)cc1OC` gave BAZ2B inh 39.8µM*, HP1b binding inh -7.2%, PI5P4K alpha inh 2.2, JMJD2A Tudor inh inconclusive, PLK1 PBD inh -1.0% and G9a block inconclusive.

Screening data as filed in PubChem BioAssay.
